Screening data as filed in PubChem.
HIF-2a inh: HIF-2a reporter inhibitors, primary screen, luminescence, 786-0 RCC cells | 786-0 RCC cells HIF-2a reporter, luciferase luminescence, overnight | inhibition, % at 18.8 µM | hit rate 0.72% among 360,000 | AID 624352, 2012;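 active = inhibition of the luminescence signal of 40% or more relative to plate controls, in a single-dose primary screen at 18.75 µM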
TROY NFkB inh: inhibitors of TROY-driven NF-kB signaling, primary screen, Q293 LMP1-TROYcd cells, NF-kB luciferase, uHTS; Q293 LMP1-TROYcd NF-kB luciferase reporter, 4 h; hit rate 0.98% among 360,000; inhibition, % at 10 µM;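 active = compounds whose plate-normalised and pattern-corrected inhibition of the luciferase reporter signal at the single screening dose is 50% or more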
TWEAK-Fn14 inh: inhibitors of TWEAK-Fn14 signaling, primary screen, luciferase reporter cells, uHTS | inhibition, % at 10 µM | hit rate 2% among 360,000 | TWEAK-stimulated Fn14 reporter cells, luciferase luminescence, 8 h; in the data active = inhibition above about 50%
Peg3 promoter: Peg3 promoter-driven luciferase inhibitors, primary screen, cell-based, HeLa, luciferase luminescence; HeLa PEG-Prom luciferase reporter, overnight; inhibition, % at 20 µM; hit rate 1.7% among 360,000; AID 588405, 2011;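 active = inhibition of at least 50% at 20 µM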
KKLEB cytotox: cytotoxicity in KKLEB CF airway cells, primary screen, cytotoxicity control for CF NF-kB inhibitor project, cell-based, uHTS, fluorescence assay plates. KKLEB CF airway cells viability, ATPlite luminescence, overnight; active compounds read low; cells stimulated with P. aeruginosa culture filtrate. activity change (cytotoxicity), % at 5 µM. hit rate 0.36% among 360,000. AID 602141, 2011;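 active = corrected activity change at or below -50% at 5 µM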
CF NFkB block: inhibitors of PAF-induced NF-kB signaling, primary screen, cell-based, GFP fluorescence, uHTS. hit rate 0.86% among 360,000. inhibition, % at 5 µM. KKLEB NF-kB-GFP reporter, GFP fluorescence overnight;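 active = at least 50% inhibition at 5 µM, scaled per plate between neutral and stimulator controls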;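 note: PAF is a Pseudomonas aeruginosa culture filtrate used as stimulus; plate controls were PAF-stimulated DMSO wells for no effect and unstimulated DMSO wells for full effect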
* marks the source's active call; other numbers are inactive results; / = not tested or not shown. A selection: hits, their analogues and other compounds. The true share with any hit is near 4%.

SMILES	HIF-2a inh	TROY NFkB inh	TWEAK-Fn14 inh	Peg3 promoter	KKLEB cytotox	CF NFkB block
O=C(CC(=O)c1cc(Cl)ccc1O)c1ccccc1	-294	-36	-16	-195	0	-28
O=C(CSc1nnc(NC(=O)C2CCC2)s1)Nc1ccccc1F	4	-7	5	-6	-5	18
CCCN1CCN(C(=O)c2ccc(F)c(S(=O)(=O)N3CCOCC3)c2)CC1	3	-2	3	12	-12	15
NC(Cc1ccc(Cl)cc1)c1csc(Nc2ccc(C(=O)c3ccccc3)cc2)n1 (centres undefined)	2	21	31	97*	8	9
CC(C)c1nnc(NC(=O)CCS(=O)(=O)c2nc(-c3cccs3)cc(C(F)(F)F)n2)s1	1	50*	62*	107*	-13	95*
COc1ccc(NS(=O)(=O)c2cc(NC(=O)/C=C/c3cccs3)ccc2N2CCOCC2)cc1	16	11	41	50*	-9	-19
Cc1ccc(-c2nc(NC(=O)CSc3nnc4scc(-c5ccccc5)n34)ns2)cc1	-12	52*	48	-4	-8	9
NCCNc1cc(N2CCCC2)ccc1[N+](=O)[O-]	7	-8	0	14	5	-4
O=S(=O)(Nc1cc(Sc2ncn[nH]2)c(O)c2ccccc12)c1ccccc1	3	62*	95*	-5	7	79*
C/C(=N\OCc1ccc(C#N)cc1)c1ccccc1	-331	-127	-26	-284	16	-21
COc1ccc(OC)c2sc(NNC(=O)COc3ccccc3)nc12	6	10	1	8	1	-6
C[C@@H]1CN([C@H](C)CO)C(=O)c2cc(NS(=O)(=O)c3ccc(F)cc3)ccc2O[C@@H]1CN(C)Cc1ccc(Cl)c(Cl)c1	-15	34	20	52*	13	-4
COc1ccc2nc3cc(Cl)ccc3c(Nc3cc(C(C)C)c(O)cc3C)c2c1	-4	26	63*	105*	-56*	38
COCCn1c(C)cc(C(=O)COC(=O)CNC(=O)c2ccccc2)c1C	0	54*	63*	3	9	-6
O=[N+]([O-])c1ccc(-[n+]2nc(-c3ccccc3)nn2-c2ccccc2)cc1	15	-51	14	42	-53*	42
CC(C)(C)c1ccc(NC(=O)COc2ccc(-n3ccnc3)cc2)cc1	24	75*	93*	32	5	-11
CC1C(=O)C(C)C(c2ccco2)NC1c1ccco1 (centres undefined)	2	3	-7	6	2	13
CN(C)CCN(C(=O)c1ccc(S(=O)(=O)N(C)c2ccccc2)cc1)c1nc2cc3c(cc2s1)OCO3	-54	-17	-13	-24	3	18
COc1ccc(C[C@H]2CN3C(=NC[C@@H]3Cc3ccccc3)N2CCNC(=O)c2ccc(C)c(Br)c2)cc1	2	-6	-23	97*	-33	27
COc1cccc(NC(=O)C2(C)CCN2Cc2cccc(OC)c2F)c1 (centres undefined)	6	1	-43	7	7	8
Cc1cc(C)cc(Nc2ncc3c(n2)CC(c2ccco2)CC3=O)c1 (centres undefined)	-38	-16	-5	-6	-1	-9
O=S1(=O)N=C(c2ccccc2)C=C(c2ccccc2)N1	-2	-3	-3	-6	11	14
Cc1c(N=O)c(-c2ccccc2)n(O)[n+]1[O-]	7	-3	4	-2	0	13
CC1=NNC(=O)C1CC(=O)N/N=C/c1cccs1 (centres undefined)	10	54*	-14	9	-1	4
O=C(NNS(=O)(=O)c1ccc(F)cc1)c1ccc(O)cc1	25	6	62*	-1	13	-8
C=CCOc1ccc(C[C@H](N)C(=O)NC[C@H]2O[C@@H](n3cc(C)c(=O)[nH]c3=O)C[C@@H]2O)cc1	9	1	5	-4	11	-50
Cc1cccc(C)c1NC(=O)C(CCc1ccccc1)N1CCC(c2ccccc2)CC1 (centres undefined)	-2	/	/	/	/	/
